Assay results as given in PubChem BioAssay AID1009 (NMMLSC, 2008).
In all, about 190,000 compounds went through this assay and about 200 (0.11%) were called active. Rule as the data show it: active = inhibition above about 40%. Shown is part of a subset that was picked to be rich in actives.

Each compound was assayed against Induced myeloid leukemia cell differentiation protein Mcl-1 (Homo sapiens) (UniProt Q07820) (assay: inhibitors of Bim peptide binding to Mcl-1, primary screen, biochemical, bead-based flow cytometry, multiplex (AID 1009;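 also: 0% = no compound tracer wells and 100% = peptide blocker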)). Conditions: Bim peptide-Mcl-1 binding, at 10 µM, stronger effect = higher value.
Chain of Induced myeloid leukemia cell differentiation protein Mcl-1 (Homo sapiens) (Q07820 whole entry, looked up): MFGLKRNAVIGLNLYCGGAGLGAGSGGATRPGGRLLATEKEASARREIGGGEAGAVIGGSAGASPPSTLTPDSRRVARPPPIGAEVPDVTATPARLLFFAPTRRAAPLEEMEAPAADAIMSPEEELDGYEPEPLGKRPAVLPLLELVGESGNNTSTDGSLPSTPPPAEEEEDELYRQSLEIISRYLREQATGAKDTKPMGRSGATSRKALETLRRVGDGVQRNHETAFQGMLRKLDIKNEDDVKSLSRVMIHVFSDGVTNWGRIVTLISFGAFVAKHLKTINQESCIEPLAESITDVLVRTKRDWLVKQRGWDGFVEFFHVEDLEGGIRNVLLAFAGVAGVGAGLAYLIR

inhibition, inactive:
Cc1ccc2c(CC(=O)NCc3cccs3)coc2c1 -3%, CC(C)(C)NC(=O)c1ccc(Cn2cc(C(F)(F)F)ccc2=O)cc1 -1%, Cc1ccc(S(=O)(=O)N(C)CC(=O)OCC(=O)N2CC(=O)Nc3ccccc32)cc1 1%, CSc1nc2nc(-c3cccc(C(F)(F)F)c3)ccn2n1 5%, COc1ccccc1NC(=O)C[n+]1ccccc1 0%, Fc1ccccc1CNC(=S)Nc1ccc(Cl)cc1 -14%, CC(NC(=O)CC1SC(N)=NC1=O)c1ccccc1 (stereo not drawn) -7%, COc1cccc(NC(=O)COC(=O)CCOc2ccccc2OC)c1 0%, CC(C)N(C)C(=O)CCc1nnc(CCc2c[nH]c3ccccc23)o1 -3%, COc1cc(NC(=S)N2CCCC(C)C2)c(OC)cc1Cl (stereo not drawn) -5%, CCCOc1ccc(Cn2ccnc2)cc1[N+](=O)[O-] -1%, Cc1ccc(Cl)c(NC(=O)CN2CCN(C=O)CC2)c1 0%, S=c1[nH]cc(-c2ccc(Cl)cc2)n1-c1ccccc1 3%, Cc1ccc(C(=O)O)cc1NC(=O)c1ccc(Cn2nc(C)c(Cl)c2C)o1 1%, COc1ccc(-c2nc(CN3CCN(c4ncccn4)CC3)c(C)o2)cc1C -2%, O=C(COc1nc2ccccc2nc1N1CCOCC1)NCC(F)(F)F -3%, CCOC(=O)Cc1ncccc1C(=O)Nc1ccc(OC(F)(F)F)cc1 -7%, Cc1ccc(OCC(=O)OC(C)CN(C)Cc2ccccc2)cc1 (stereo not drawn) 0%, CC/C(=N\NC(=S)NC(C)C)c1ccc(OC(F)F)cc1 -2%, CCOC(=O)c1ccc(NNC(C)=O)c([N+](=O)[O-])c1 -1%, CCOCC(=O)Nc1ncc(S(=O)(=O)c2ccc([N+](=O)[O-])cc2)s1 0%, Cc1nc2ccccc2c(C)c1C(=O)c1ccc(F)cc1 0%, Cc1ccc(S(=O)(=O)N2CCN(C(=O)c3cccs3)CC2)cc1 -5%, O=C(N/N=C/c1ccco1)c1ccc(NC(=O)C2CC2)cc1 -2%, COc1ccc(-n2c(C)cc(C(=O)COC(=O)c3cc(OC)c(OC)cc3NC(=O)c3cccs3)c2C)cc1 -5%, CN(CC(=O)NC1CCCC1)S(=O)(=O)c1cnc[nH]1 -8%, CCc1c(SCCC(=O)O)nc2ccccc2c1C -1%, Cc1ccc(-c2ccc(/C=C(\C#N)C(N)=S)o2)c([N+](=O)[O-])c1 0%, CCc1nn(CCCN2CCN(c3cccc(Cl)c3)CC2)c(=O)n1CCOc1ccccc1 0%, COCCNC(=O)CCCn1c(=O)c2ccccc2n(Cc2cccc([N+](=O)[O-])c2)c1=O 0%, COc1cccc(CNC(=O)c2n[nH]c3ccccc23)c1 0%, CCc1cc(C(=O)OC)c(NC(=O)CC2Sc3ccc(C(F)(F)F)cc3NC2=O)s1 (stereo not drawn) -1%, COc1cccc(NC(=S)C(C#N)=C2N(C)c3ccccc3N2C)c1 -1%, COc1ccc(/C=N/OCC(=O)N(Cc2ccccc2)c2ccccc2C(=O)O)cc1 -1%, Cn1c(CCC(=O)OCC(=O)NCc2ccccc2Cl)nc(=O)c2ccccc21 -2%, Cc1c(C(=O)NC(=S)NCc2cccnc2)oc2ccccc12 0%, N#C/C(=C\c1ccc(-c2cccc([N+](=O)[O-])c2)o1)C(=O)NCCN1CCOCC1 0%, CC(=O)NC(NC(=S)Nc1c(C)n(C)n(-c2ccccc2)c1=O)C(Cl)(Cl)Cl (stereo not drawn) 0%, CC(=O)Nc1ccc(NC(=S)NC(=O)c2ccc([N+](=O)[O-])c(C)c2)cc1 2%, Cc1ccc(Cl)cc1NC(=O)c1ccccn1 -2%, COc1ccc(NC(=S)Nc2ccc(S(N)(=O)=O)cc2)c(C)c1 -2%, Cc1ccc(C)c(Cn2cnc3c(oc4ccccc43)c2=O)c1 -1%, CSc1ccc(/C=C/C(=O)NC23CC4CC(CC(C4)C2)C3)cc1 -2%, CCCCN(CC)CCNC(=O)CCNC(=O)Cn1ccc2ccccc2c1=O -4%, CCCN=C1NC(=O)C(CC(=O)NCCc2ccc(OC)c(OC)c2)S1 (stereo not drawn) -11%, O=C(CCN1C(=O)c2ccccc2C1=O)C1=NN[C@@H]2C(=O)N(c3ccc(F)cc3)C(=O)[C@H]12 -3%, COc1ccc(-c2ccc(CNCCCN3CCOCC3)o2)cc1Cl 2%, Cc1ccc(OCC(=O)NNC(=S)NCc2ccccc2)cc1 0%
